From PubChem BioAssay (Tox21) come the findings set out here.

The nature of experiment [1]: A CellTox Green Cytotoxicity Assay to monitor cytotoxicity in HepG2 cells - 32 hour (AID 1224883). Further: nearly all actives have a fitted effect of over 50% in size. Further: potency means the concentration at half of the fitted maximal effect. In outline: (§1)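 HepG2 cells were seeded together with the CellTox Green dye at 600 cells/well, left 5 h at 37 C/5% CO2, then given compounds in DMSO. Fluorescence from dye bound to dead-cell DNA was read repeatedly over 40 h of treatment at 37 C.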
Experiment [2] in a line: qHTS RealTime-Glo MT Cell Viability Assay in HepG2 cells - 16 hour (AID 1224885). Further: nearly all actives have a fitted effect of over 50% in size. Further: potency means the concentration at half of the fitted maximal effect. In outline:
(§2)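 HepG2 cells were seeded at 600 cells/well together with NanoLuc luciferase and a cell-permeant prosubstrate, preincubated 5 h at 37 C/5% CO2, then pin-dosed with compounds in DMSO. Nonlytic luminescence from viable cells was read at each time point.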
Background: qHTS replaces the single test concentration by a dilution series.

Experiment [3] is described as follows: qHTS RealTime-Glo MT Cell Viability Assay in HEK293 cells - 24 hour (AID 1224886). Further: nearly all actives have a fitted effect of over 50% in size. Further: potency means the concentration at half of the fitted maximal effect. In outline: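 HEK293 cells were seeded at 600 cells/well together with NanoLuc luciferase and cell-permeant prosubstrate, preincubated 5 h at 37 C/5% CO2, then given compound in DMSO by pintool. Luminescence from viable-cell prosubstrate reduction was read repeatedly over 40 h.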

Experiment [4] in a line: qHTS RealTime-Glo MT Cell Viability Assay in HEK293 cells - 8 hour (AID 1224887). Further: nearly all actives have a fitted effect of over 50% in size. Further: potency means the concentration at half of the fitted maximal effect. In outline:
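HEK293 cells mixed with RealTime-Glo reagents (NanoLuc plus cell-permeant prosubstrate) at 600 cells/well, preincubated 5 h at 37 C/5% CO2, then given 23 nL compound in DMSO. Nonlytic luminescence from viable cells was read at 0, 8, 16, 24, 32 and 40 h.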

Experiment [5] in a line: qHTS RealTime-Glo MT Cell Viability Assay in HepG2 cells - 0 hour (AID 1224889). Further: nearly all actives have a fitted effect of over 50% in size. In outline: as §2
The nature of experiment [6]: A CellTox Green Cytotoxicity Assay to monitor cytotoxicity in HepG2 cells - 8 hour (AID 1224890). Further: nearly all actives have a fitted effect of over 45% in size. Further: potency means the concentration at half of the fitted maximal effect. The procedure, abridged:
as §1

The nature of experiment [7]: qHTS assay to identify small molecule antagonists of the estrogen receptor alpha (ER-alpha) signaling pathway using the BG1 cell line in the presence of 0.1 nM 17-beta-estradiol - cell viability counter screen (AID 1259241). Further: nearly all actives have a fitted effect of over 40% in size. Further: potency means the concentration at half of the fitted maximal effect. In outline: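 Viability in VM7Luc4E2 cells after 22 hr compound exposure under 0.1 nM 17beta-estradiol stimulation, by CellTiter-Fluor.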
Experiment [8] in a line: qHTS assay to identify small molecule antagonists of the androgen receptor (AR) signaling pathway using the MDA cell line in the presence of 0.5 nM R1881 - cell viability counter screen (AID 1259242). Further: nearly all actives have a fitted effect of over 45% in size. Further: potency means the concentration at half of the fitted maximal effect. The procedure, abridged: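 MDA-kb2 cells (human breast carcinoma, stably carrying MMTV-luciferase reporter) were exposed to compounds with 0.5 nM R1881 (final) for 16 hr at 37C, 0% CO2; viability then read as live-cell protease fluorescence (CellTiter-Fluor, 30 min) in the same wells.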

The nature of experiment [9]: A CellTox Green Cytotoxicity Assay to monitor cytotoxicity in HEK293 cells - 16 hour (AID 1224888). Further: nearly all actives have a fitted effect of over 35% in size. Further: potency means the concentration at half of the fitted maximal effect. In outline:
(§3)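 HEK293 cells premixed with CellTox Green dye were seeded at 600 cells/well and left 5 h at 37 C/5% CO2 before pin transfer of 23 nL compound in DMSO. Fluorescence from dye bound to dead-cell DNA was read during 40 h treatment.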

Experiment [10] can be described thus: A CellTox Green Cytotoxicity Assay to monitor cytotoxicity in HEK293 cells - 8 hour (AID 1224884). Further: nearly all actives have a fitted effect of over 35% in size. The procedure, abridged:
as §3

Several values for one entry are separate records, joined by “and”; a condition that tells them apart may be missing. Identical values can stand only once. Records with an inconclusive call do not appear. Some compounds were tested as several samples or in several runs, with calls that do not always agree. Activity calls are given as the source filed them. The call rests on the fitted dose curve; in most records, active means well fitted curve in the direction sought with a large enough effect in the repeat runs; inconclusive means weak or mixed curves; inactive means no such curve, though single readings can be large; an effect the other way counts as inactive or inconclusive.
On the % scale 0 is the no-effect control and ±100 the full control effect.

In the case of `CCCCC/C=C/CC1CC(=O)OC1=O` (stereo unspecified), the Potency result in experiment [1], in experiment [2], in [3], in experiment [4], in experiment [5] and in experiment [6] was “inactive” each time. Also, the Potency result in [7] and in experiment [8] was “inactive” each time.
With `O=C(O)c1cc(Cl)cc(Cl)c1`, the Potency entry in experiment [1], in experiment [2], in experiment [3], in [4], in experiment [9] and in experiment [6] was “inactive” in each case. The Potency result in experiment [7] and in experiment [8] was “inactive” in each case.
As to `CCN(CC)CCOc1ccc(/C(=C(\Cl)c2ccccc2)c2ccccc2)cc1`, the Potency in experiment [1] is 17.7 µM (active) and 21.3 µM (active); in experiment [2] it was 31.6 µM (active) and 23.9 µM (active); in experiment [3], 12.6 µM (active) and 21.3 µM (active); in experiment [4], 12.6 µM (active) and 21.3 µM (active); in experiment [9], 35.4 µM (active); in experiment [6], 35.4 µM (active) and 21.3 µM (active). The Potency entry in experiment [7] is “inactive”.
As for `CN(C)c1ccc(C(=C2C=CC(=[N+](C)C)C=C2)c2ccccc2)cc1`, the Potency result in [10] and in [5] was “inactive” each time. For the same compound, the Potency in [2] was 10.7 µM (active) [middle of 4 runs]; in [3] it was 2.39 µM (active) [middle of 4 runs]; in experiment [4] it was 13.8 µM (active) and 10.7 µM (active) and 13.4 µM (active); in experiment [6] it was 21.9 µM (active) and 8.49 µM (active); in experiment [7], 30.6 µM (active) and 15 µM (active); in [8], 27.3 µM (active) and 2.98 µM (active).
Turning to `CCn1cc(C(=O)O)c(=O)c2cc(F)c(N3CCNC(C)C3)c(F)c21` (stereo unspecified), the Potency entry in experiment [1], in experiment [2], in experiment [3], in experiment [4], in experiment [9] and in experiment [5] was “inactive” in each case. The Potency entry in experiment [6] and in [8] was “inactive” each time.
As to `Cc1occc(=O)c1OC(=O)C(C)C`, the Potency entry in experiment [1], in experiment [2], in experiment [4], in [9], in [6] and in experiment [8] was “inactive” each time.
As for `CC(C)(C)c1cc(C(C)(C)C)c(O)c(C(C)(C)C)c1`, the Potency entry in [10], in experiment [2], in experiment [4], in experiment [5], in experiment [6] and in [7] was “inactive” in each case. The Potency result in [8] was “inactive”.
Take `CC(=O)C1=C(C)[C@@H]2C[C@@]3(C1)[C@H](C)CC[C@H]3C2(C)C`: the Potency result in experiment [1], in experiment [2], in experiment [3], in experiment [4], in experiment [9] and in [5] was “inactive” throughout. Besides, the Potency result in experiment [6] and in experiment [8] was “inactive” each time.
In the case of `CC1COc2c(N3CCN(C)CC3)c(F)cc3c(=O)c(C(=O)O)cn1c23` (stereo unspecified), the Potency result in experiment [1], in [9], in [6], in experiment [7] and in experiment [8] was “inactive” each time.
For the compound `COc1nc(C)nc(Cl)c1NC1=NCCN1`, the Potency entry in experiment [1], in experiment [2], in experiment [4], in experiment [9], in experiment [5] and in [6] was “inactive” each time. Further, the Potency entry in experiment [7] and in experiment [8] was “inactive” each time.
`O=C(Oc1ccccc1)c1ccccc1O`: the Potency result in [1], in experiment [2], in experiment [3], in experiment [4], in experiment [9] and in experiment [6] was “inactive” in each case. Also, the Potency result in [7] and in experiment [8] was “inactive” throughout.
With `CCC(=O)/C=C/C1C(C)=CCCC1(C)C` (stereo unspecified), the Potency result in experiment [1], in experiment [2], in experiment [4], in [5], in [6] and in experiment [7] was “inactive” each time. In experiment [8], the Potency result was “inactive”.
`CC(C)(C)c1ccccc1`: the Potency entry in experiment [1], in experiment [2], in experiment [3], in experiment [4], in [9] and in experiment [6] was “inactive” in each case. Moreover, the Potency result in experiment [7] and in [8] was “inactive” throughout.
As to `O=C(O)c1cn(-c2ccc(F)cc2)c2cc(N3CCNCC3)c(F)cc2c1=O`, the Potency entry in [1], in experiment [2], in experiment [3], in experiment [4], in experiment [9] and in [5] was “inactive” throughout. In addition, the Potency result in [6], in experiment [7] and in experiment [8] was “inactive” throughout.
On to `CCC(CO)(CO)COCC(CC)(CO)CO`, for which the Potency entry in [1], in experiment [2], in [4], in experiment [9], in [5] and in experiment [6] was “inactive” throughout. Besides, the Potency entry in experiment [7] and in experiment [8] was “inactive” each time.
Regarding `CNC1(C)C2CCC(C2)C1(C)C` (stereo unspecified), the Potency result in [2], in experiment [3], in experiment [4], in experiment [9], in experiment [5] and in experiment [7] was “inactive” each time. Besides, the Potency result in experiment [8] is “inactive”.
Regarding `Nc1ccc(O)cc1`, the Potency entry in experiment [1], in experiment [9], in experiment [5] and in experiment [6] was “inactive” each time. Besides, the Potency in [2] was 57.1 µM (active) and inactive; in experiment [3], 40.4 µM (active) and inactive; in experiment [4], 40.4 µM (active) and inactive; in [8], 50.4 µM (active) and inactive.
With `CC[C@H]1CN2CCc3cc(OC)c(OC)cc3[C@@H]2C[C@@H]1C[C@H]1NCCc2cc(OC)c(OC)cc21`, the Potency in [1] was 49.2 µM (active) and 21.3 µM (active); in experiment [3], 17.4 nM (active) and 47.7 nM (active); in experiment [4] it was 874 nM (active) and 3.38 µM (active). Also, the Potency result in [2], in [9] and in [6] was “inactive” each time.
As to `COC(=O)/C=C/c1ccccc1`, the Potency entry in experiment [1], in experiment [2], in experiment [3], in [4], in experiment [5] and in [6] was “inactive” throughout. Further, the Potency result in experiment [7] and in [8] was “inactive” throughout.
Regarding `O=C(O)CCc1ccccc1`, the Potency result in experiment [1], in [2], in experiment [3], in experiment [4], in experiment [9] and in experiment [5] was “inactive” each time. Also, the Potency result in experiment [6] and in experiment [8] was “inactive” throughout.
Take `Cc1cc(C(C)(C)C)c(O)c(C(C)(C)C)c1`: the Potency result in experiment [1], in experiment [2], in [3], in [4], in experiment [9] and in experiment [5] was “inactive” each time. For the same compound, the Potency result in [6] and in experiment [8] was “inactive” throughout.
As to `CC(=O)CC(C)=O`, the Potency entry in experiment [1], in [2], in experiment [3], in [4], in experiment [9] and in [6] was “inactive” in each case. Further, the Potency entry in experiment [7] and in [8] was “inactive” in each case.
For the compound `CC(=O)OCCOCCOCCOC(C)=O`, the Potency result in experiment [1], in experiment [2], in experiment [4], in [9], in [5] and in experiment [6] was “inactive” each time. For the same compound, the Potency result in experiment [7] and in experiment [8] was “inactive” each time.
`CCCOC(=O)c1cc(O)c(O)c(O)c1`: the Potency result in [1], in [2], in experiment [9], in experiment [5], in experiment [6] and in [7] was “inactive” each time. Besides, the Potency result in experiment [8] is “inactive”.
`Clc1ccc2c(c1)C(N1CCNCC1)=Nc1ccccc1O2`: the Potency in experiment [1] is 49 µM (active) and 26.8 µM (active); in experiment [3] it was 43.6 µM (active) and 26.8 µM (active). The Potency result in experiment [4], in experiment [6] and in experiment [7] was “inactive” in each case.
With `CC(C)(C)NC(=O)[C@@H]1CN(Cc2cccnc2)CCN1C[C@@H](O)C[C@@H](Cc1ccccc1)C(=O)N[C@H]1c2ccccc2C[C@H]1O`, the Potency entry in experiment [1], in experiment [2], in experiment [3], in experiment [4], in experiment [9] and in experiment [5] was “inactive” in each case. In addition, the Potency result in [6] and in experiment [8] was “inactive” each time.
As to `N[C@@H]1CONC1=O`, the Potency entry in experiment [10], in experiment [2], in experiment [3], in experiment [4], in experiment [9] and in experiment [5] was “inactive” in each case. The Potency entry in experiment [7] and in experiment [8] was “inactive” each time.
In the case of `Cc1cccc(O)c1C`, the Potency result in [1], in experiment [2], in [3], in experiment [4], in experiment [9] and in experiment [6] was “inactive” throughout. In addition, the Potency result in experiment [7] and in experiment [8] was “inactive” each time.
Turning to `C[N+]1([O-])CCOCC1`, the Potency result in [1], in [2], in experiment [4], in [9], in [5] and in [6] was “inactive” each time. Moreover, the Potency result in experiment [7] and in experiment [8] was “inactive” in each case.
Regarding `Cc1cccc2n[nH]nc12`, the Potency entry in experiment [1], in experiment [2], in experiment [3], in experiment [4], in experiment [9] and in [7] was “inactive” each time. Further, the Potency entry in experiment [8] was “inactive”. Also, the Potency result in [6] was “inactive and 43.6 µM (active)”.
